Screens deposited in PubChem by National Center for Advancing Translational Sciences (NCATS).
PI5P4K alpha inh: inhibitors of human PI5P4K alpha | AID 652105 | PI5P4Kalpha enzyme, ADP-Glo luminescence, 60 min; hits give low values | 330,000 tested, 1.2% active | P48426 | max response, %; active = max response of -50% or lower; inconclusive = between -30% and -50%; inactive = -30% or higher; note: value at the top dose of about 77 µM
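Controls without substrate or without enzyme flank wells where PI5P4Kalpha converts substrate using 5 microM ATP (final). Incubation lasts 60 minutes at room temperature; ADP formed is read by ADP-Glo luminescence.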
12-LOX inh: ALOX12 (human) lipoxygenase inhibition. P18054. purified 12hLO, xylenol orange hydroperoxide absorbance. Potency, µM (doses to about 108 µM), hits mostly inhibitors. 580,000 tested, 1.1% active. AID 1671190
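Purified human 12hLO at 150 nM in 25 mM Hepes, 0.01% Triton X-100, pH 7.0, preincubated 15 min at room temperature with compound. Reaction started with 40 uM arachidonic acid, 30 min at room temperature. Hydroperoxide measured by Fe-xylenol orange, 573/405 nm absorbance ratio.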
Pol eta inh: inhibitors of human DNA polymerase eta; 390,000 tested, 1.2% active; Potency, µM (top dose mostly 114 µM), actives largely listed as inhibitors; AID 588591; recombinant Pol eta, fluorescent DNA replication assay; Q9Y253
Target sequence (Q9Y253 whole entry, looked up): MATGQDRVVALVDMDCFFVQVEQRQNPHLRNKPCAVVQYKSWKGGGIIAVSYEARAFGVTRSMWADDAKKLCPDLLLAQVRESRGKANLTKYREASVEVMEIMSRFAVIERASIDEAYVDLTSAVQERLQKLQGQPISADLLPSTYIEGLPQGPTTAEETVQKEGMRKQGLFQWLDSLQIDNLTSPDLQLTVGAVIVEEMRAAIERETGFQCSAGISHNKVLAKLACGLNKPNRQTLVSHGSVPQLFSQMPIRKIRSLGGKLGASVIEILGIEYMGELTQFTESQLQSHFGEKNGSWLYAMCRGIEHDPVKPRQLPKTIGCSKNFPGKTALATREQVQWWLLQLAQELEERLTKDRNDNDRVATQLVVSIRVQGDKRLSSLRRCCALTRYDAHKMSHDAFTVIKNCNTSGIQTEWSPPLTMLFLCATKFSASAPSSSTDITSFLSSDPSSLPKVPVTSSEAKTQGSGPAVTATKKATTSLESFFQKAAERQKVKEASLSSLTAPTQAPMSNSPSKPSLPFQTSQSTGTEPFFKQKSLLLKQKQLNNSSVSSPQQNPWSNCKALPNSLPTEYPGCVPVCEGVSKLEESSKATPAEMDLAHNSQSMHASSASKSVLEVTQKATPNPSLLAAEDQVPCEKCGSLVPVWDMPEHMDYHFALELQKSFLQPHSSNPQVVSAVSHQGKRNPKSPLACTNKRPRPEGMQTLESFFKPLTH
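Pol eta at 10 nM preincubated with compounds 15 min at room temperature; reaction started with fluorescent substrate (50 nM final) and read kinetically at 0 and 10 min.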
Pol kappa inh: DNA polymerase kappa (human) inhibition; Q9UBT6; purified Pol kappa, fluorescent DNA synthesis assay, 10 min; Potency, µM (doses to about 107 µM), most hits filed as inhibitors; 400,000 tested, 0.53% active
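10 nM Pol kappa preincubated 15 min at room temperature with compounds, then reaction started with substrate at 50 nM final. Fluorescence read kinetically at 0 and 10 min; buffer-only wells served as negative control.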
POLI inh: inhibitors of human DNA polymerase iota; 390,000 tested, 1% active; AID 588590; Pol iota fluorescent replication assay, 10 min; Q9UNA4; Potency, µM (doses to about 115 µM), actives largely listed as inhibitors
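Fluorescent replication assay read twice, at 0 min and 10 min after adding 50 nM (final) substrate. Enzyme (10 nM) and compounds were first incubated 15 min at room temperature; enzyme-free buffer wells were negative controls.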
POLB inh: DNA polymerase beta (human) inhibition. P06746. Pol beta primer extension/strand displacement, fluorescence kinetic. Potency, µM (doses to about 114 µM), hits mostly inhibitors. 340,000 tested, 1.3% active. AID 485314
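Pol beta (10 nM) and compounds were preincubated 15 min at room temperature, then 50 nM substrate (final) started primer extension/strand displacement. Reads were taken at 0 and 10 min; concentration-response data were fitted to a four-parameter Hill equation.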
Numbers stand for hits; – = inactive; ? = inconclusive; · = not tested or not shown; ! = not confirmed by another sample; [ ] = dose if it differs, or a comment. Compounds with a hit are over-represented: about 2.9% of the library has one in this group of screens. Unless noted, calls come from the whole dose curve; as a rule, active = well fitted inhibition curve with a large enough effect; inconclusive = small, poorly fitted or top-dose-only effect, or another doubt; inactive = no such curve, though single readings can be large or run the other way.

SMILES | PI5P4K alpha inh | 12-LOX inh | Pol eta inh | Pol kappa inh | POLI inh | POLB inh
Cc1ccc(S(=O)(=O)Oc2ccc(C3C4=C(CC(C)(C)CC4=O)OC4=C3C(=O)CC(C)(C)C4)cc2)cc1 | · | – | · | · | · | ·
Cn1c(SCC(=O)NCc2ccco2)nnc1-c1cccs1 | – | – | – | – | – | –
O=C(NC12CC3CC(CC(C3)C1)C2)C1CCN(S(=O)(=O)Cc2ccc(F)cc2)CC1 | · | – | · | · | · | ·
COC(=O)C1(C(=O)OC)C2C3C4CC5C6C4C2C6C1C53 (centres undefined) | · | – | · | · | · | ·
COc1ccc(OCC(=O)N(Cc2ccc(-c3ccc(F)cc3)o2)C2CCS(=O)(=O)C2)cc1 (centres undefined) | · | – | · | · | · | ·
COC(=O)C1CCN(Cc2cc(=O)oc3ccc(Cl)cc23)CC1 | · | 16µM | · | · | · | ·
O=C(O)c1cccc(N/N=C(\N=Nc2ccccc2)c2ccccc2)c1 | – | ? | – | – | – | ·
CCOC(=O)C1=CN(Cc2ccc(F)cc2)C=C(C(=O)OCC)C1c1ccc(O)cc1 | · | – | · | · | · | ·
COc1ccc(/C=C2\SC(=Nc3ccccc3OC)NC2=O)cc1 | – | – | 79µM | – | ? | –
CCN(CC)C(CNS(=O)(=O)c1cccs1)c1ccsc1 (centres undefined) | · | – | · | · | · | ·
CC1(C)C(C=C(Cl)Cl)C1C(=O)Nc1ccccc1C(=O)O (centres undefined) | · | – | · | · | · | ·
COC(=O)c1ccc2c(=O)[nH]c(CSc3nnc(-c4ccncc4)n3Cc3ccccc3)nc2c1 | · | – | · | · | · | ·
Cc1ccc(NC(=O)CN2C(=O)S/C(=C\c3ccc(-c4cccc(C(=O)O)c4C)o3)C2=O)cc1 | · | · | · | · | · | 100µM
COc1cc([N+](=O)[O-])cc(/C=N/NC(=O)c2ccc(NC(=O)c3ccc(C)cc3)cc2)c1O | -62 | – | – | – | – | –
O=[N+]([O-])c1ccc(/C=N/N=C/c2ccc([N+](=O)[O-])o2)o1 | – | – | ? | ? | 22.4µM | –
CCn1cc2nc(SCC(=O)Nc3ccccc3C(F)(F)F)n(Cc3ccc(C)cc3)c(=O)c2n1 | · | – | – | ? | 45µM | 10µM
COc1cc(/C=C/c2[nH]c(=O)[nH]c(=O)c2[N+](=O)[O-])ccc1OCCC(C)C | ? | – | ? | – | – | –
CC(Oc1ccccc1)C(=O)N=Nc1c(O)[nH]c2ccc([N+](=O)[O-])cc12 (centres undefined) | – | – | 35.5µM | – | 79.4µM | –
COc1cc(Br)cc(CN2CCN(C/C=C/c3ccccc3)CC2)c1O | · | 14.1µM | – | – | – | –
Cc1cnc2c(S(=O)(=O)N3CCNC(=O)C3)cccc2c1 | · | – | · | · | · | ·
Cc1cc(SCc2ccc([N+](=O)[O-])cc2)nc(=O)[nH]1 | -59 | – | 25µM | – | – | ?
CC(C)/C=N/Nc1ccc(S(N)(=O)=O)cc1[N+](=O)[O-] | · | – | · | · | · | ·
Cc1ccc(-n2c(SCC(=O)Nc3ccc(Br)cc3F)nc3c(=O)[nH]cnc32)cc1 | · | – | · | · | · | ·
CC1=NN(c2ccc(C)c(C)c2)C(=O)/C1=C/c1ccc2c(c1)n(C)c(=O)n2C | – | – | – | – | 1.41µM | –
O=[N+]([O-])c1cc(-c2csc(NCCc3nc4cc(C(F)(F)F)ccc4n3CCCO)n2)ccc1Cl | – | – | ? | – | 13µM | ·
SMILES | PI5P4K alpha inh | 12-LOX inh | Pol eta inh | Pol kappa inh | POLI inh | POLB inh
COc1ccc2c(=O)c3ccccc3oc2c1 | – | – | – | – | – | –
CC(C)C(=O)Nc1ccc(C(=O)NNC(=O)C(c2ccccc2)c2ccccc2)cc1 | · | – | – | – | 79µM | ?
CC(=O)c1cc2c(ccc3ccccc32)o1 | · | 32µM | · | · | · | ·
COc1ccc(CCN(C)C/C=C/c2ccccc2[N+](=O)[O-])cc1OC | – | 0.89µM | – | – | – | –
C=CCn1c(SCC(=O)NC(=O)NCc2ccco2)nc2sc(CC)cc2c1=O | -50.2 | – | 11.2µM | ? | 44.7µM | 14.1µM
CN(C)CC1CCC/C(=C\c2ccc(OC(=O)c3ccc(Cl)cc3)cc2)C1=O (centres undefined) | – | 25.1µM | ? | – | ? | ·
CCCOC(=O)c1cc(-c2ccc(OC)cc2)nc2ccccc12 | · | – | · | · | · | ·
Cc1occc1C(=O)NC1CCCN(Cc2ccc(Cl)cc2)C1 (centres undefined) | – | ? | – | – | – | –
CC(CCc1ccc(O)cc1)NCCc1ccc(O)c(O)c1 (centres undefined) | – | 1.4µM! | – | – | – | –
CCCC(C(=O)Nc1c(C)cccc1C)N1C(=O)C(=O)c2ccccc21 (centres undefined) | · | 6.3µM | · | · | · | ·
C=C(C)CSc1nc2c(c(=O)n(C)c(=O)n2C)n1Cc1ccccc1Cl | · | – | · | · | · | ·
CCN1CCN(Cc2ccc(NC(=O)c3cc(NC(=O)C(=O)c4c[nH]c5ccccc45)cc(OC)c3)cc2C(F)(F)F)CC1 | -63! | – | – | – | ? | –
CSc1ccc(/C=C2\C(=O)Oc3ccccc32)cc1 | · | 31.6µM | · | · | · | ·
COCC1CN(C2CCC2)CC12CCN(C(=O)Cc1ccccc1F)CC2 (centres undefined) | · | – | · | · | · | ·
CCn1c(SCC(=O)Nc2cc(OC)ccc2OC)nc2c(c1=O)SCC2 | – | – | – | – | – | 22.4µM
CC(C)(C)c1ccc(OCCNCc2ccccc2)cc1 | – | ? | – | – | – | –
O=C(CN1C(=O)S/C(=C\c2ccccn2)C1=O)Nc1ccccc1 | – | – | – | – | – | –
CCOC(=O)C1=C(N)n2c(s/c(=C\c3ccco3)c2=O)=C(C(=O)OCC)C1c1ccco1 (centres undefined) | · | ? | – | – | – | ?
CCOC(=O)C1=C(C)NC(=O)CC1C(=O)Nc1cc(Cl)cc(Cl)c1 (centres undefined) | · | 16µM | · | · | · | ·
CN(CC(=O)Nc1ccccc1C(F)(F)F)Cc1c(O)ccc2ccccc12 | – | 7.1µM | – | – | – | –
CC1CCc2c(nc3ccc4ccccc4c3c2-c2cccc(O)c2)C1 (centres undefined) | · | 4.5µM | · | · | · | ·
O=C(CN1C(=O)S/C(=C\c2cc(Cl)c(O)c(Cl)c2)C1=O)Nc1ccccc1 | -86 | – | ? | – | ? | –
Cc1ncsc1CCO | · | – | · | · | · | ·
COc1ccccc1-c1[nH]nc2ncc(-c3cnn(C)c3)nc12 | · | – | · | · | · | ·
COc1cc(/C=C2\SC(=S)N(NC(=O)c3ccc(O)c(OC)c3)C2=O)ccc1O | ? | ? | ? | – | 22µM | ?
SMILES | PI5P4K alpha inh | 12-LOX inh | Pol eta inh | Pol kappa inh | POLI inh | POLB inh
CC(=Cc1ccccc1)C=C1SC(=S)N(CCCC(=O)Nc2ccc(C(=O)O)c(O)c2)C1=O | -57 | ? | · | · | · | ·
C=CCSc1ccccc1NC(=O)c1cc(C)cc(C)c1 | · | 35µM | · | · | · | ·
COc1ccc(-c2nn[nH]n2)cc1OC | – | – | – | – | – | –
CN(C)c1ccc(-c2noc([C@@H]3CCCN3Cc3cnc4ccccc4c3)n2)cn1 | · | – | · | · | · | ·
O=C1c2c(O)cc(O)cc2O[C@H](c2ccc(O)c(O)c2)[C@H]1O | – | ? | – | ? | 79µM | 3.2µM
CC(=O)C1=C(O)C(=O)N(c2cccc(Br)c2)C1c1ccccc1Cl (centres undefined) | – | 18µM | – | – | – | –
